Only some compounds are listed: those with a hit (about 2.4% of all), similar ones and a draw of the others.
D2 PAM-1 – potentiates the human D2 dopamine receptor allosterically | P14416 | DiscoveRx D2 beta-arrestin cells, luminescence, 90 min; 100% = 57 uM dopamine signal | potentiation, % (test concentration not listed) | 0.23% of 360,000 active | AID 624464; in the data active = potentiation above about 50%; inconclusive = mostly about 30% to 49%
Target sequence (P14416 whole entry, looked up): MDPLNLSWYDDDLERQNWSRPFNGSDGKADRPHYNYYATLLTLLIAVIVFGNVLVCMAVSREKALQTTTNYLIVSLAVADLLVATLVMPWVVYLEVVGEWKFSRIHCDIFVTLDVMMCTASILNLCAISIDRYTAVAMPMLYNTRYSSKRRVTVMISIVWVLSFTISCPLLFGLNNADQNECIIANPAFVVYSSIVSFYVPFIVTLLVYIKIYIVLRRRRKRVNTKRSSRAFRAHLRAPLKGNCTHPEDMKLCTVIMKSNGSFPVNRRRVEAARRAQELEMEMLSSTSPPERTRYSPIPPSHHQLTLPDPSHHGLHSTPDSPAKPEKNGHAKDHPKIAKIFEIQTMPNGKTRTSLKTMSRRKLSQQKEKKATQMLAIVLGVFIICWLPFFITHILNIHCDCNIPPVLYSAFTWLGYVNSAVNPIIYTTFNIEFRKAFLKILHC
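D2 cells co-treated with compound plus 50 nM dopamine (EC20) for 90 min at 37 deg C to detect potentiation. Beta-arrestin recruitment was read as enzyme-fragment luminescence after 1 h at ambient temperature. Full response was set by 57 uM dopamine.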
D2 ag-1 – activates the human D2 dopamine receptor; 0.53% of 340,000 active; P14416; activation, % at 2 µM; AID 485358; HEK293 T-REx D2 cells, calcium flux agonist mode;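 active = activation over 3 SD above normal in the single-dose calcium agonist read, cut at about 30% in these data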; note: 0% is about no effect
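HEK293 Trex D2 cells, tetracycline-induced, o/n 30 C 5% CO2; no-wash Ca dye, RT 30–90 min; 10-cycle baseline, 23 nl cpd added, kinetic Ca read 180 s; agonist hits = positive Ca response.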
D2 ag-2 – human D2 receptor agonism in beta-arrestin assay. P14416. 0.084% of 360,000 active. DiscoveRx PathHunter D2 beta-arrestin, luminescence, 90 min; 100% = 57 uM dopamine signal. activation, % (no concentration beside the values). AID 624465; in the data active = activation above about 40%; inconclusive = between about 15% and that limit
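Agonist mode: compounds alone added to overnight-plated D2 PathHunter cells for 90 min at 37 C, with 57 uM final dopamine (EC100) defining full response. Beta-arrestin recruitment detected by chemiluminescent reagent, read after 1 h at ambient temperature.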
D2 PAM-2 – D2 dopamine receptor (human) potentiation. HEK293 T-REx D2, calcium flux, EC20 dopamine potentiation. potentiation, % at 10 µM. 0.34% of 340,000 active. AID 485347;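 active = potentiation over 3 SD above the plate norm, cut at about 30% in these data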; note: 0% is about no effect
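Cells plated with tetracycline inducer and held overnight at 30 C; calcium dye loaded 30–90 min at room temperature; baseline taken, compound added and read 180 s; EC20 dopamine then added and read 180 s.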
D2 antagonist – D2 dopamine receptor (human) antagonism; P14416; HEK293 TREx D2 cells, calcium flux, dopamine EC80; inhibition, % at 10 µM; 2% of 340,000 active; in the data active = inhibition above about 30%; inactive = below that, where a call was filed; note: 0% is about no effect
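Dopamine at EC80 is the agonist stimulus; test compounds precede it by 180 s. Calcium flux read kinetically in a force-coupled, inducible HEK293 T-REx D2 cell line.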
D3 arrestin ag – activates human D3 dopamine receptor beta-arrestin recruitment; shares compounds with D2 ag-1; DiscoveRx D3 beta-arrestin cells, luminescence, 90 min; Potency, µM (doses to about 76.9 µM), for the others: at the highest dose activation, hits mostly activators; 4% of 2,300 active; AID 720506;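 note: potency is the fitted concentration of half-maximal effect; 100% = dopamine control response; nearly all actives have a fitted effect of over 70% in size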
D2 ag-3 – activates human D2 dopamine receptor in D3 counterscreen | shares compounds with D2 ag-1 | DiscoveRx PathHunter D2 beta-arrestin, luminescence, 90 min; response scale: percent relative to full dopamine signal | Potency, µM (highest dose often 76.9 µM), for inactives: top-dose activation, hits mostly activators | 5.9% of 2,300 active | AID 720507; note: potency is the fitted concentration of half-maximal effect; % of control where 0% means no effect; nearly all actives have a fitted effect of over 70% in size
The depositor's hits bear a star; ? = inconclusive; · = no result shown. Unless noted, calls come from the whole dose curve; as a rule, active = well fitted activation curve with a large enough effect; inconclusive = small, poorly fitted or top-dose-only effect; inactive = flat fitted curve, though single readings scatter.

SMILES	D2 PAM-1	D2 ag-1	D2 ag-2	D2 PAM-2	D2 antagonist	others
CC(=NCCN1CCOCC1)c1c(O)n(Cc2ccccc2)c(=O)[nH]c1=O	-6	0	1	0	-7
COc1ccc(-n2nnnc2C(CCc2ccccc2)N2CCC(n3c(=O)[nH]c4ccccc43)CC2)cc1 (stereo not given)	27	·	?	·	·
CCNCC(O)c1cccc(O)c1 (stereo not given)	3	36*	-3	-15	32*	D3 arrestin ag=?;D2 ag-3=?
O=C(NC(Oc1ccccc1)C(Cl)(Cl)Cl)c1ccccc1 (stereo not given)	-4	-1	-1	-4	16
CCN(CC)C(=O)c1ccc(NC(=O)CCn2nc(-c3ccc(Cl)cc3)c3ccccc3c2=O)cc1	·	-1	·	-9	·
CC(=O)O[C@H]1[C@H]2O[C@]23[C@@H]2CC[C@]4(O)C[C@@H](O)CC[C@]4(C)C2CC[C@]3(C)[C@H]1c1ccc(=O)oc1 (stereo not given in full)	5	1	0	-6	-7	D3 arrestin ag=-4%;D2 ag-3=-4%
CC(=O)N1CCC(N2CCCC(C(=O)c3cccc(Cl)c3)C2)CC1 (stereo not given)	55*	84*	58*	-12	78*	D3 arrestin ag=?;D2 ag-3=?
C=CCN1CCc2cccc3c2[C@H]1Cc1ccc(O)c(O)c1-3	114*	88*	219*	-20	89*	D3 arrestin ag=0.02µM*;D2 ag-3=0.045µM*
O=C(Nc1ccc2c(c1)OCO2)c1cccn(Cc2cccc([N+](=O)[O-])c2)c1=O	·	5	·	-4	·
CCOc1ccc(CN(CCc2ccc3c(c2)OCO3)Cc2cccc(C)c2)cc1	·	·	·	-23	·
Cc1ccc(O)c(CN2CCN(c3ccccc3)CC2)c1	-43	5	-3	-23	38*
O=C1CC(c2cccnc2)=NN1c1ccc(Cl)cc1Cl	-12	0	-2	6	4
CCCC1(CC(C)CC)C(=O)NC(=O)NC1=O (stereo not given)	-5	·	-1	·	·
CC1=C[C@@H]2c3cccc4[nH]cc(c34)C[C@H]2N(C)C1	92*	·	77*	-32	·	D3 arrestin ag=0.089µM*;D2 ag-3=2.8µM*
Cc1oc2cc3oc(=O)c(CCC(=O)N4CCCCC4)c(C)c3cc2c1C	·	·	·	8	·
CC[C@@H](CO)NC(=O)[C@@H]1C=C2c3cccc4[nH]cc(c34)C[C@H]2N(C)C1	?	·	42*	·	·
Cc1ccc(-n2c(=O)[nH]c3ccccc3c2=O)cc1[N+](=O)[O-]	-24	·	-8	·	·
CN1/C(=C\C=C\C2=[N+](C)c3ccc4ccccc4c3C2(C)C)C(C)(C)c2ccccc21	·	2	·	27	39*
O=c1c2ccccc2nc(/C=C\c2ccccc2F)n1-c1ccc(O)cc1	·	0	·	16	·
COC1CC2C=C(C)C=CC=CC(=O)NC(c3ccccc3)CC=CCCC(O)CC(=O)C2=C1O (stereo not given)	-17	·	2	·	·
CSc1ccc(C(=O)C2CCCN(C)C2)cc1 (stereo not given)	-12	0	1	-11	1
COc1cc(Br)cc(CN2CCN(C)CC2)c1O	-18	-1	-1	-29	5
CCCN1CCc2cc(O)cc3c2[C@H]1Cc1ccc(O)c(O)c1-3	129*	·	241*	·	·
CCCCn1c(O)c(C(C)=NCCc2c[nH]c3ccccc23)c(=O)[nH]c1=O	-2	3	0	3	-2
Cc1cccc(N2CCN(CCc3ccccc3)CC2)c1C	-26	-1	-8	10	-18
SMILES	D2 PAM-1	D2 ag-1	D2 ag-2	D2 PAM-2	D2 antagonist	others
COC(=O)C1=C(c2ccc(F)cc2OCc2ccccc2)C[C@@H]2CC[C@H]1N2C(=O)NCc1ccccc1C(F)(F)F	-10	0	-3	4	-6
CN1CCCC(C(=O)c2ccccc2)C1 (stereo not given)	-3	42*	0	-14	30*	D3 arrestin ag=15%;D2 ag-3=11%
Cn1c(=O)oc2cc(S(=O)(=O)NCCN3CCN(c4ccccc4)CC3)ccc21	-14	71*	-2	-17	65*	D3 arrestin ag=24%;D2 ag-3=?
Cc1ccc(OCC(=O)N2CCN(CCc3ccncc3)CC2)cc1C	·	-2	·	15	·
CC(C)N1CCOC(c2ccc(O)c(O)c2)C1 (stereo not given)	60*	·	83*	·	·
COC(=O)c1cncn1C(C)c1ccccc1 (stereo not given)	-4	-1	-3	-2	20
O=C1N(c2nncs2)CCN1[N+](=O)[O-]	69*	0	4	12	-4
Cc1cc(OCC(=O)N2CCN(CCc3ccncc3)CC2)cc(C)c1Cl	·	·	·	-11	·
O=c1[nH]c2ccccc2n1C1CCN(C(c2cc3ccccc3o2)c2nnnn2Cc2ccccc2)CC1 (stereo not given)	58*	·	2	·	·
O=[N+]([O-])c1ccccc1CN1CC=C(c2ccc(F)cc2)CC1	-6	0	-5	-1	18
CN1C[C@H](CO)C[C@@H]2c3cccc4[nH]cc(c34)C[C@H]21	53*	84*	?	-33	96*	D3 arrestin ag=?;D2 ag-3=?
Cc1ccc2c(c1)C1CN(C)CCC1N2S(=O)(=O)c1ccccc1 (stereo not given)	-22	-1	-1	-15	44*
CNc1cc(N2CCNCC2)ccc1[N+](=O)[O-]	-5	0	0	-11	0
Cc1cc(C)cc(-n2c(/C=C/c3cccc(F)c3)nc3ccccc3c2=O)c1	·	0	·	7	·
Cc1ccc(S(=O)(=O)N(C)C)cc1NC(=O)C(C)[N+]12CCN(CC1)CC2 (stereo not given)	5	-7	-4	-6	32*
OC(CN1CC=C(c2ccccc2)CC1)c1ccccc1 (stereo not given)	-11	77*	3	-31	75*	D3 arrestin ag=?;D2 ag-3=?
Cc1ccnc(-n2c(-c3ccccc3)nc3ccccc3c2=O)c1	-10	0	0	16	33*
COc1ccccc1CN1CCCC(C(=O)c2ccccc2OC)C1 (stereo not given)	-25	0	2	-16	-7
O=c1cc(CN2CC=C(c3ccccc3)CC2)c2c(ccc3ccccc32)o1	-13	20	1	-5	-1
CCC(CO)NC(=O)C1C=C2c3cccc4[nH]cc(c34)CC2N(C)C1 (stereo not given)	?	84*	114*	-19	81*	D3 arrestin ag=2.8µM*;D2 ag-3=7.1µM*
CCCN1CCO[C@@H]2c3cc(O)ccc3OC[C@H]21	97*	68*	83*	-13	72*	D3 arrestin ag=0.045µM*;D2 ag-3=0.071µM*
